# PubChem BioAssay (NCATS)
# Inconclusive results are not listed. Unmarked numbers belong to inactive results. The source made the active and inactive calls. The call rests on the fitted dose curve; in most records, active means well fitted inhibition curve with a large enough effect; inconclusive means small, poorly fitted or top-dose-only effect; inactive means flat fitted curve, though single readings scatter. Non-standard residues stand in square brackets, D forms with d. Residues, ends and D or L forms follow the SMILES beside them. *: point of attachment. Nva = CCC[C@H](N)C(=O)O; Cbz = O=C(OCc1ccccc1)*
# Test system: WaGa
# Assay: qHTS assay to identify novel small-molecules to repurpose for Merkel cell carcinoma treatment (AID 1296009); further: nearly all actives have a fitted effect of over 60% in size
# Conditions: MCC and control cell lines, CellTiter-Glo viability, 72 h; series mostly up to 46 µM; activity change, negative = cytotoxicity: at the top concentration
# Outline: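 Dose-response viability screen; 72 hr exposure at 37 degree celsius; CellTiter-Glo added, 10 min room temperature, luminescence read; RLUs scaled between no-cell and DMSO wells.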
# On the % scale 0 is the no-effect control and ±100 the full control effect; potency means the concentration at half of the fitted maximal effect.
Compound,"activity change, negative = cytotoxicity [%]",Potency
NC(=O)c1cccc(-c2cccc(OC(=O)NC3CCCCC3)c2)c1,5.43,–
COC(=O)[C@@H]1CC2=CC(=O)CC[C@]2(C)[C@@]23O[C@@H]2C[C@@]2(C)[C@H](CC[C@@]24CCC(=O)O4)[C@@H]13,7.11,–
COc1cc2c(Nc3ccc(Cl)c(Cl)c3F)ncnc2cc1OCC1C[C@@H]2CN(C)C[C@H]2C1,–,18700 nM (active)
C=C1C(=O)O[C@H]2[C@@H]1CCC(C)=CCC[C@@]1(C)O[C@@H]21,–,7430 nM (active)
CC(=O)C1=C(O)C=C2Oc3c(C(C)=O)c(O)c(C)c(O)c3C2(C)C1=O (configuration not stated),7.24,–
CC(=O)O[C@@]12CO[C@H]1C[C@H](O)[C@@]1(C)C(=O)[C@H](O)C3=C(C)[C@@H](OC(=O)C(O)[C@@H](NC(=O)OC(C)(C)C)c4ccccc4)C[C@@](O)([C@@H](OC(=O)c4ccccc4)[C@@H]21)C3(C)C (some centres not stated),-42.8,–
CC[C@]12C=CCN3CC[C@@]4(c5cc([C@@]6(C(=O)OC)C[C@H]7C[C@@H](C(C)(F)F)CN(Cc8c6[nH]c6ccccc86)C7)c(OC)cc5N(C)[C@H]4[C@@](O)(C(=O)OC)[C@H]1OC(C)=O)[C@@H]32,–,5.9 nM (active)
C[C@@H]1CC[C@@]2(OC1)OC1CC3C4CC=C5CC(O)CCC5(C)C4CCC3(C)C1[C@@H]2C (some centres not stated),1.28,–
COc1cc(C)c(Sc2cnc(NC(=O)c3ccc(CNC(C)C(C)(C)C)cc3)s2)cc1C(=O)N1CCN(C(C)=O)CC1 (configuration not stated),–,16600 nM (active)
CCCCCCCCc1ccc(CCC(N)(CO)CO)cc1,-15.8,–
Cc1ccc(O)c(C(CCN(C(C)C)C(C)C)c2ccccc2)c1 (configuration not stated),6.12,–
COc1cccc2c1C(=O)c1c(O)c3c(c(O)c1C2=O)C[C@@](O)(C(=O)CO)C[C@@H]3O[C@H]1C[C@H](N)[C@H](OC2CCCCO2)[C@H](C)O1 (some centres not stated),–,1660 nM (active)
N#CC(=C(O)c1ccc(Cl)cc1Cl)c1nc2cc(Cl)ccc2c(=O)[nH]1,2.47,–
CCOC(=O)C1=C(C)NC(=S)NC1c1cccc(O)c1 (configuration not stated),–,52.6 nM (active)
O=C(C=Cc1ccc(CN(CCO)CCc2c[nH]c3ccccc23)cc1)NO,–,105 nM (active)
O=C(C=CC=Cc1ccc2c(c1)OCO2)N1CCCCC1,-2.47,–
CCC(C(=O)O)C1CCC(C)C(C(C)C(O)C(C)C(=O)C(CC)C2OC3(C=CC(O)[C@@]4(CC[C@](C)(C5CC[C@@](O)(CC)C(C)O5)O4)O3)C(C)CC2C)O1 (some centres not stated),–,2960 nM (active)
C=CC1=C(C(=O)O)N2C(=O)[C@@H](NC(=O)C(=NO)c3csc(N)n3)[C@H]2SC1,-2.98,–
O=S(=O)(O)CCSSCCS(=O)(=O)O,7.59,–

Compound,"activity change, negative = cytotoxicity [%]",Potency
CCCNC(=O)[C@H]1O[C@H]1C(=O)N[C@H](C(=O)N1CCC[C@@H]1C(=O)OC)C(C)CC (some centres not stated),–,8330 nM (active)
O=C(C[C@@H]1CC=CCCC(=O)O[C@H](c2ccccc2)CNC1=O)NCc1ccc(Cl)cc1,7.02,–
C=CC(=O)Nc1cc(NC(=O)c2ccc(C)c(NC(=O)c3ccno3)c2)cc(C(F)(F)F)c1,–,18700 nM (active)
O=C1CSC(=O)N1C(CCc1ccncc1)COc1ccc(-c2cccc([N+](=O)[O-])c2)cc1 (configuration not stated),–,16600 nM (active)
C=C1C(=CC=C2CCC[C@]3(C)[C@@H]([C@H](C)CCCC(C)(C)O)CC[C@@H]23)C[C@@H](O)C[C@@H]1O,–,1480 nM (active)
O=C1NC(=O)C(=Cc2ccc3nccc(-c4ccncc4)c3c2)S1,–,833 nM (active)
C[C@H](NC(=O)Cc1cc(F)cc(F)c1)C(=O)N[C@H](C(=O)OC(C)(C)C)c1ccccc1,-12,–
COc1ccc(C(C)=O)c(O)c1,8.83,–
CC(C)(C)[N+]([O-])=Cc1ccc(S(=O)(=O)O)cc1S(=O)(=O)O,1.64,–
N=c1ccn2c(n1)O[C@H]1[C@@H](O)[C@@H](CO)O[C@H]12,–,2090 nM (active)
CC(C)(C)c1nc2c3cc[nH]c(=O)c3c3cc(F)ccc3c2[nH]1,-17,–
c1ccc(CNc2nc(NCc3ccccc3)c3ccccc3n2)cc1,-19.1,–
C=C[C@@H]1CN2CCC1C[C@H]2[C@H](O)c1ccnc2ccc(OC)cc12 (some centres not stated),-2.82,–
CC(=O)O[C@H]1C[C@@H]2CC[C@H]3[C@H]4C[C@H]([N+]5(C)CCCCC5)[C@@H](OC(C)=O)[C@@]4(C)CC[C@@H]3[C@@]2(C)C[C@H]1[N+]1(C)CCCCC1,2.27,–
CN[C@H]1[C@@H](O)[C@@H]2O[C@@H]3O[C@H](C)CC(=O)[C@]3(O)O[C@@H]2[C@@H](NC)[C@H]1O,–,296 nM (active)
CCC[C@@H](C=O)NC(=O)[C@H](CC(C)C)NC(=O)[C@H](CC(C)C)NC(=O)OCc1ccccc1 (Cbz-Leu-Leu-[Nva]-aldehyde),–,833 nM (active)
CS[C@H]1SC[C@@H]2C(=O)N(C)[C@H](C(C)C)C(=O)OC[C@H](NC(=O)c3cnc4ccccc4n3)C(=O)N[C@H](C)C(=O)N(C)[C@@H]1C(=O)N(C)[C@H](C(C)C)C(=O)OC[C@H](NC(=O)c1cnc3ccccc3n1)C(=O)N[C@H](C)C(=O)N2C,-72.3,–
COC(=O)C1C2CC3c4[nH]c5cc(OC)ccc5c4CCN3CC2CC(OC(=O)c2cc(OC)c(OC)c(OC)c2)C1OC (configuration not stated),2.75,–
